CYP2C19 act – human CYP2C19 activators, primary screen, biochemical, luminescence; recombinant CYP2C19, luciferin-H EGE luminescence; active compounds read high; 0 = fully inhibited enzyme, 1 = untreated enzyme; AID 1025, 2008; activation factor at 5 µM; 96,000 tested, under 10 active;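 active = activation factor of at least 2 at 5 µM in the primary screen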;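 also: 0 = wells with 2.5 mM tranylcypromine and 1 = vehicle-only wells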
Target sequence (P33261 whole entry, looked up): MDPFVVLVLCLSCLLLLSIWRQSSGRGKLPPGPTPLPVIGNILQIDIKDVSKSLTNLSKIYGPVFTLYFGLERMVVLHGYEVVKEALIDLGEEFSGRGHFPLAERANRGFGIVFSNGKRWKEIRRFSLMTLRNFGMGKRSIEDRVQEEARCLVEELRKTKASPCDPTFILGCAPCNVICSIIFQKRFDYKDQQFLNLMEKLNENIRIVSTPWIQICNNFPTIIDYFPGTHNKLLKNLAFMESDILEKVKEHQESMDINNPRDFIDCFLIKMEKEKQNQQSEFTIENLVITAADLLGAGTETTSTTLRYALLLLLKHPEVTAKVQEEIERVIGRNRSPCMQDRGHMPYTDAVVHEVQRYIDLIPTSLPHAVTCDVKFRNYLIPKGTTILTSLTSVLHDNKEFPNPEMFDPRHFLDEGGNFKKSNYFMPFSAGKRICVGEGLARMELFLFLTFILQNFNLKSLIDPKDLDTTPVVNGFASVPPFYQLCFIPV
Mac1 fbg enh – enhancers of CD11b/CD18 adhesion to fibrinogen, primary screen, K562 cells, luminescence | hit rate 0.07% among 93,000 | ATPlite luminescence | Integrin beta-2 (Homo sapiens) + Integrin alpha-M (Homo sapiens), P05107+P11215 | activation, % at 10 µM;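 active = 10 µM primary screen giving 50% or more activity, confirmed by 40% or more on retest at that dose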
CYP2C19 inh – blockers of cytochrome P450 2C19 activity – biochemical, luminescence, ADME assay, primary screen; P33261; CYP2C19 Supersomes, luciferin-H EGE luminescence, 30 min; inhibition, % at 5 µM; hit rate 21% among 96,000;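 active = CYP2C19 inhibition above a set limit at 5 µM in the primary screen, cut at about 50% in these data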;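 also: plate controls were negative control wells for no effect and 2.5 mM tranylcypromine positive control for full effect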
CYP2C9 act – human CYP2C9 activators, primary screen, biochemical, luminescence; activation factor at 5 µM; hit rate 1.4% among 96,000; recombinant CYP2C9, luciferin-H conversion; active compounds read high; factor 1 = untreated enzyme, 0 = blocked; AID 1024, 2008; Cytochrome P450 2C9 (Homo sapiens), P11712;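 active = activation factor of 2 or more for CYP2C9 at a 5 µM dose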;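 also: 0 = sulfaphenazole-blocked wells and 1 = vehicle-only wells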
CYP2C9 inh – blockers of cytochrome P450 2C9 activity – biochemical, luminescence, ADME assay, primary screen. P11712. CYP2C9 Supersomes, luciferin-H conversion. inhibition, % at 5 µM. hit rate 20% among 96,000. AID 777, 2007;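 active = blocking of liver enzyme CYP2C9 beyond about 50% at 5 µM, limit read from the data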
CD11b adhes inh – inhibitors of CD11b/CD18 adhesion to fibrinogen, primary screen, K562 cells, luminescence; Integrin beta-2 (Homo sapiens) + Integrin alpha-M (Homo sapiens), P05107+P11215; ATPlite luminescence; Mn2+ added to activate the integrin; inhibition, % at 10 µM; hit rate 0.54% among 93,000; AID 1497, 2009;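 active = primary inhibition of 50% or more at 10 µM, then 40% or more on retest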
Active calls of the source: *; nt = no result shown. In the library only some 28% were active in any assay of this set; here they are far more common.

SMILES | CYP2C19 act | Mac1 fbg enh | CYP2C19 inh | CYP2C9 act | CYP2C9 inh | CD11b adhes inh
O=C(Nc1ccc(O)cc1)C1CCCN1S(=O)(=O)c1ccc(F)cc1 (centres undefined) | 1 | -4.1 | 2.7 | 1.6 | -61.1 | -1.9
CCN(CCCNC(=O)C1CCN(S(=O)(=O)c2cnc[nH]2)CC1)c1cccc(C)c1 | 0.2 | -5.5 | 77.7* | 0.1 | 87.7* | -6.6
Cn1c(SCC(=O)N2CCCc3ccccc32)nnc1-c1ccccc1 | 0.6 | -2.5 | 38.7 | 1 | 3.5 | 15.5
Cc1ccc(-n2c(SCc3cn4ccsc4n3)nc3ccccc3c2=O)cc1 | 0.8 | -0.5 | 19.3 | 0.7 | 33.4 | -11.8
COC(=O)c1ccccc1NC(=O)c1cc(C2CC2)on1 | 1.1 | 3.0 | -11.0 | 1.9 | -87.1 | -2.8
CC(=O)n1nc(-c2ccccc2)nc1NCc1ccc(F)cc1 | 0.8 | -3.8 | 16.2 | 0.8 | 21.5 | -1.2
CCOC(=O)c1cc(-c2ccc(C)o2)n[nH]1 | 0.6 | -1.1 | 42.3 | 0.5 | 52.2* | -1.3
O=C(Nc1ccc(N2CCOCC2)c(F)c1)c1ccncc1 | 0.5 | -1.4 | 52.0* | 0.4 | 64.9* | -5.5
Cc1ccc(-n2c(SCC(=O)N3CCOCC3)nnc2-c2ccncc2)cc1 | 0.3 | -4.3 | 72.2* | 0.9 | 12.4 | -14.3
CCCNC(=O)c1ccccc1NC(=O)CN(c1ccccc1OCC)S(C)(=O)=O | 0.8 | -0.9 | 16.9 | 0.4 | 58.3* | 9.8
COc1ccc(Cl)cc1S(=O)(=O)n1cnc2ccccc21 | 0.2 | 2.6 | 77.8* | 0.7 | 31.4 | -0.6
CCOC(=O)C(C)Oc1nc(Oc2ccccc2)nc(N(C)C)n1 (centres undefined) | 0.4 | -1.1 | 57.1* | 0.7 | 29.6 | -24.3
Cc1c(C(=O)N2CCOCC2)sc(NC(=O)c2ccc3c(c2)OCO3)c1C#N | 1.1 | 1.3 | -7.5 | 0.9 | 11.1 | 2.9
NC(=O)CSc1nnc(Cc2ccc3c(c2)OCO3)n1C1CCCCC1 | 0.8 | -3.7 | 22.6 | 1.1 | -8.1 | -2.9
CCn1c(SCC(=O)c2ccc(CNC(C)=O)o2)nnc1-c1cccs1 | 0.6 | 4.0 | 39.1 | 1 | 0.9 | 2.5
O=C(C1CCN(S(=O)(=O)N2CCCC2)CC1)N1CCCCC1 | 1 | -5.0 | -4.9 | 1.3 | -30.1 | 4.4
Cc1ccc(-c2nnn(CCC(=O)Nc3ccc4c(c3)OCO4)n2)cc1 | 1 | -2.0 | 0.6 | 1 | 3.0 | 15.4
CCn1nnnc1SCC(=O)c1ccc2c(c1)OCCO2 | 0.7 | nt | 33.7 | 0.8 | 20.5 | nt
O=C(CC1(O)C(=O)Nc2ccc(Br)cc21)c1ccc2c(c1)OCO2 (centres undefined) | 0.2 | -2.8 | 76.5* | 0.3 | 74.6* | -3.8
Cn1nccc1C(=O)c1ccc(Cl)cc1 | 0.4 | 0.0 | 58.1* | 0.8 | 22.7 | -18.4
COc1ccc(Cl)cc1C(=O)OCC(=O)NC(=O)c1cccn1C | 0.8 | -2.5 | 21.6 | 3.3* | -233.3 | -14.7
CC(=O)N1c2ccc3ccccc3c2C(C)CC12CCCCC2 (centres undefined) | 0 | 0.1 | 98.4* | 0.1 | 94.3* | -25.0
COc1ccc2cc(CN(CC3COCCO3)S(=O)(=O)c3ccc(Cl)cc3)c(=O)[nH]c2c1 (centres undefined) | 0.8 | 4.1 | 21.5 | 0.4 | 59.5* | 52.1
CCOc1cc(-c2cc(-c3ccc(C)o3)nc(N)c2C#N)ccc1O | 0.8 | 27.1 | 17.9 | 0.6 | 37.7 | -5.8
COc1ccc2nc(NC(=O)c3cccc(OCc4c(C)noc4C)c3)sc2c1 | 0.9 | 0.4 | 9.5 | 0.8 | 16.9 | 34.5
SMILES | CYP2C19 act | Mac1 fbg enh | CYP2C19 inh | CYP2C9 act | CYP2C9 inh | CD11b adhes inh
CN(Cc1cccs1)C(=O)COc1ccc(-c2nnco2)cc1 | 0.3 | -0.5 | 74.7* | 0.7 | 31.3 | 0.5
COc1ccc(-c2ccc(S(=O)(=O)N3CCOCC3)cc2)cc1 | 0.6 | 13.2 | 42.2 | 1.1 | -5.1 | -35.5
CC1=C(C(=O)c2ccccc2)C(c2cn(-c3ccccc3)nc2-c2ccc(Cl)cc2)NC(=S)N1 (centres undefined) | 0.9 | 63.3 | 5.2 | 0.6 | 35.1 | -11.9
Cc1c(Br)cc(C(=O)NCc2ccco2)c(C)c1C | 0.2 | 1.0 | 77.0* | 2.7* | -168.0 | 0.3
Cc1cc(C)c(NC(=O)c2ccc(S(=O)(=O)N3CCOCC3)cc2)c(C)c1 | 1.1 | 2.9 | -13.2 | 1 | -2.6 | -51.8
Cc1nc(NC(=O)COC(=O)CCS(=O)(=O)c2ccccc2Cl)c(Cl)cc1Cl | 0.6 | -2.5 | 37.9 | 0.9 | 6.1 | -7.2
COC(=O)c1ccc(CSc2nnc3ccccn23)o1 | 0.5 | -1.8 | 52.1* | 0.9 | 7.0 | 32.1
O=C(Nc1ccccc1OC(F)F)c1ccc(Br)o1 | 0.5 | 1.3 | 48.7 | 0.8 | 20.2 | 0.8
CCCn1nnnc1SCC(=O)Nc1cccc(NC(=O)c2ccco2)c1 | 0.2 | 3.1 | 75.1* | 0.4 | 59.8* | -23.4
CC(=O)COc1ccc2c3c(c(=O)oc2c1C)CCCCC3 | 0.2 | 3.6 | 82.7* | 0.9 | 14.6 | -6.1
CC(=O)Oc1ccc(CCC(C)OC(C)=O)cc1 (centres undefined) | 0.9 | 0.0 | 10.2 | 1 | 3.9 | -9.1
O=C(NC1CCCCC1)C(c1ccc2ncccc2c1)N(Cc1ccc(F)cc1)C(=O)c1cccs1 (centres undefined) | 0.3 | 3.1 | 66.3* | 0.2 | 84.0* | -14.5
COc1ccccc1C(=O)N1CCCC(c2nc(-c3cc(OC)c(OC)c(OC)c3)no2)C1 (centres undefined) | 0.4 | 9.0 | 59.2* | 0.6 | 44.7 | 0.7
Brc1ccccc1-c1nnc2sc(Cc3ccccc3)nn12 | 0 | 7.5 | 95.1* | 0.4 | 61.6* | 16.3
Cc1cc(C)n2nc(SC3CCCCN(C(=O)c4ccc(F)cc4)C3=O)nc2n1 (centres undefined) | 1 | nt | -1.9 | 0.9 | 8.5 | nt
CN1CCN(C2=C(Cl)C(=O)N(C3CCCCC3)C2=O)CC1 | 0.1 | -2.4 | 93.5* | 1 | 2.3 | -5.8
O=[N+]([O-])c1ccc(N2CCCCC2)c(Cl)c1N1CCCCC1 | 0.6 | nt | 41.4 | 0.5 | 50.5* | nt
COc1ccc(NC(=O)CNS(=O)(=O)c2cccs2)cc1 | 0.5 | -1.0 | 53.3* | 0.6 | 40.1 | -24.4
NC(=O)C1CCN(S(=O)(=O)c2cccc(C(=O)O)c2)CC1 | 1 | -1.6 | -2.5 | 1 | 0.6 | -1.3
C=CCNC(=O)C1CCN(S(C)(=O)=O)CC1 | 1.1 | -0.1 | -13.6 | 1 | -3.9 | -11.6
CCNc1nc(-c2ccc(Cl)cc2)cs1 | 0.7 | 0.0 | 34.8 | 1 | 0.0 | 1.8
CCOc1ccc(N2C(=O)CC(N(CCc3ccc(OC)cc3)C(=O)c3cccc(F)c3)C2=O)cc1 (centres undefined) | nt | 20.0 | nt | nt | nt | 2.5
CC(=O)c1cccc(NC(=O)CN(c2ccccc2)S(C)(=O)=O)c1 | 0.7 | 13.7 | 25.5 | 0.8 | 17.6 | 8.7
CC1CCCCN1S(=O)(=O)c1ccc(C(=O)Nc2nnc(-c3ccccc3Cl)o2)cc1 (centres undefined) | 0.7 | -6.2 | 27.6 | 0.8 | 22.3 | -18.7
COc1ccc(-c2nnn(CC(=O)NCCc3c[nH]c4ccccc34)n2)cc1OC | 0.4 | nt | 63.5* | nt | nt | nt
